PubChem BioAssay (EPA / NIEHS)
Active and inactive are the calls of the source. The calls were made as follows: active = hit-call score of the fitted dose curve at least 0.9, where 1 is the maximum; inactive = score below 0.9.

Read-out: CD69, CD69 (gene 969)
Experiment: BSK_SAg_CD69: BioMAP Diversity Plus: SAg Assay for CD69 Biomarker Activity (AID 2283089)
Settings: primary human HUVEC with PBMC; actives raise or lower the signal
Experimental: BSK_SAg is a cell-based, multiplexed-readout assay that uses umbilical vein endothelium and peripheral blood mononuclear cells, a human vascular primary cell co-culture, with measurements taken at 24 hours after chemical dosing in a 96-well plate.BSK_SAg_CD69 is one of 10 assay component(s) measured or calculated from the BSK_SAg assay. It is designed to make measurements of enzyme-linked immunosorbent assay, a form of binding reporter, as detected with fluorescence intensity signals by Enzyme-linked immunosorbent assay technology.Data from the assay component BSK_SAg_CD69 was analyzed into 1 assay endpoint. This assay endpoint, BSK_SAg_CD69, was analyzed with bidirectional fitting relative to DMSO as the negative control and baseline of activity. Using a type of binding reporter, gain or loss-of-signal activity can be used to understand changes in the signaling as they relate to the gene CD69. Furthermore, this assay endpoint can be referred to as a primary readout, because this assay has produced multiple assay endpoints where this one serves a signaling function. To generalize the intended target to other relatable targets, this assay endpoint is annotated to the cytokine intended target family, where the subfamily is inflammatory factor.
The levels of cell surface (or secreted, indicated by the prefix "s") biomarker endpoints were measured by ELISA. Overt cytotoxicity to cells in confluent adherent cultures (all systems other than the BT system) was assessed by measuring total protein levels using sulforhodamine B (SRB) staining in parallel cultures at the time of biomarker measurements, indicated as SRB endpoints. For proliferation assays for adherent cell types, individual cell types are cultured at sub-confluence and relative cell numbers quantified by SRB staining at time points optimized for each system (48 h: 3C and CASM3C systems; 72 h: BT and HDF3CGF systems; 96 h: SAg system). SRB was performed by staining cells with 0.1% SRB after fixation with 10% TCA and reading wells at 560 nm.Viability and proliferation of PBMC (T cells) was quantified by Alamar Blue reduction for the SAg and BT systems. For PBMC viability (referred to as PBMC Cytotoxicity within the assay endpoint names), cells were plated (75,000/well in a 96-well plate) and then chemical samples added for 1 h before addition of activators, SEB and TSST-1 (20 ng/mL final concentration each). Cells were incubated for 90 h. Then, Alamar Blue (20 uL/well) (Invitrogen, Cat DAL1100) was added for 6 h, and the plates were read with a fluorescence microplate reader at 546/580 nm (excitation/emission). For PBMC proliferation, cells were plated and activated as above but incubated for only 16 h prior to addition of Alamar Blue. Plates were read after 6 h.

Compound | outcome | AC50
CC(C)=CCC/C(C)=C/CO | inactive | –
COC(=O)CC(=O)OC | inactive | –
O=C1CCCCCN1 | inactive | –
COc1ccc(/C=C/S(=O)(=O)NC(=O)c2ccc(C)cc2Cl)cc1 | inactive | –
COCCOc1cc2cc(C(=O)NC3CCN(C(C)C)CC3)n(CC(=O)Nc3ccc(Cl)cn3)c2cn1 | inactive | –
CCc1cc(SCc2sc(-c3ccc(C(F)(F)F)cc3)nc2CN2CCN(c3ccc(OC)cc3)CC2)ccc1OCC(=O)O | – | 15.1 µM (active)
CNCc1ccc(NC(=O)c2c[nH]c3c2C(=O)CCC3)cc1 | inactive | –
O=C(O)CCN(C1(C(=O)NO)CCCC1)S(=O)(=O)c1ccc(Oc2ccc(F)cc2)cc1 | inactive | –
CCCN(C1CCN(C(=O)C2CCNCC2)CC1)[C@@H]1CCc2ccc(OC)cc2C1 | inactive | –
Cc1ccc(S(=O)(=O)O)cc1C | inactive | –
Cc1[nH]cnc1C[C@H]1CCc2c(C)c3ccccc3n2C1=O | – | 27.4 µM (active)
CC(=O)OCCC(C)C | inactive | –
O=C(CCCCCCCCc1cccnc1)N1CCC(C=C(c2ccccc2)c2ccccc2)CC1 | – | 8.49 µM (active)
O=C(NS(=O)(=O)/C=C/c1ccccc1)c1ccc(F)cc1Cl | inactive | –
Cn1c(=O)cc(Oc2ccc(F)cc2F)c2cnc(NCC(C)(C)O)nc21 | inactive | –
C=CC(=C)CCC=C(C)C | inactive | –
CCOCCO | inactive | –
C1N2CN3CN1CN(C2)C3 | inactive | –
CN(C)c1ccc(N=NS(=O)(=O)O)cc1 | inactive | –
COCCOCCOCCOC | inactive | –

Compound | outcome | AC50
CCOc1cccc(-n2cc(C(=O)N3CCN(c4cc(C(=O)O)c5ccccc5c4)CC3)nc2-c2ccc(C)cc2)c1 | – | 21.7 µM (active)
CCOC(=O)c1ccc(C2CCC(NC[C@H](O)COc3ccc(O)c(NS(C)(=O)=O)c3)CC2)cc1 (stereo not given in full) | – | 29.8 µM (active)
COc1cccc(-c2ccc(/C=C\CN3CCCCCC3)cc2Cl)c1 | – | 30.4 µM (active)
Nc1cccc(N)c1 | inactive | –
Cn1cnc([N+](=O)[O-])c1Sc1ncnc2nc[nH]c12 | inactive | –
CC(C)CC(C)(O)C#CC(C)(O)CC(C)C (stereo not given) | inactive | –
O=C(O)c1cccc(N(Cc2cccnc2)c2ccc(OC(F)F)c(OC(F)F)c2)c1 | – | 4.01 µM (active)
O=c1n(CC2CO2)c(=O)n(CC2CO2)c(=O)n1CC1CO1 (stereo not given) | – | 20 µM (active)
CC[C@H](C)C(=O)O[C@H]1C[C@@H](C)C=C2C=C[C@H](C)[C@H](CC[C@@H]3C[C@@H](O)CC(=O)O3)[C@H]21 | – | 13.8 µM (active)
O=C(OC[C@H]1O[C@@H](OC(=O)c2cc(O)c(O)c(OC(=O)c3cc(O)c(O)c(O)c3)c2)[C@H](OC(=O)c2cc(O)c(O)c(OC(=O)c3cc(O)c(O)c(O)c3)c2)[C@@H](OC(=O)c2cc(O)c(O)c(OC(=O)c3cc(O)c(O)c(O)c3)c2)[C@@H]1OC(=O)c1cc(O)c(O)c(OC(=O)c2cc(O)c(O)c(O)c2)c1)c1cc(O)c(O)c(OC(=O)c2cc(O)c(O)c(O)c2)c1 | – | 6.1 µM (active)
CC(C)CCO | inactive | –
CC(C)=CCCC(C)=CC=O | inactive | –
NC(=O)NO | inactive | –
CCNc1ccccc1 | inactive | –
CC1=CC(=O)CC(C)(C)C1 | inactive | –
CC(C)CCCCCCOC(=O)c1ccc(C(=O)OCCCCCCC(C)C)c(C(=O)OCCCCCCC(C)C)c1 | inactive | –
Clc1nc(Cl)c(Cl)c(Cl)c1Cl | – | 26.3 µM (active)
COC(=O)c1c(Cl)c(Cl)c(C(=O)OC)c(Cl)c1Cl | inactive | –
O=C1CCC(N2C(=O)c3ccccc3C2=O)C(=O)N1 (stereo not given) | inactive | –
Cc1ccc(O)cc1 | inactive | –
